Experimental data taken from PubChem BioAssay AID504847 (National Center for Advancing Translational Sciences (NCATS), 2011).
The campaign covered roughly 400,000 compounds. About 3,700 (0.93%) were called active. Another 3% or so got no clear call; they are omitted. The sample as a whole holds a higher share of actives than the screen did. Unmarked numbers belong to inactive results. The call rests on the fitted dose curve; in most records, active means well fitted inhibition curve with a large enough effect; inconclusive means small, poorly fitted or top-dose-only effect, or another doubt; inactive means no such curve, though single readings can be large or run the other way.

Target: Vitamin D3 receptor (Homo sapiens) (UniProt P11473)
Test: Inhibitors of the vitamin D receptor (VDR): qHTS
Conditions: VDR-SRC2-3 peptide fluorescence polarization, 2 h; max response, negative = inhibition: stronger effect = lower value
Method in brief: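 After 23 nl compound addition and a short centrifugation, plates sat for 2 hours at ambient temperature; polarization of fluorescence then indicated loss of VDR binding to peptide SRC2-3.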
On the % scale 0 is the no-effect control and ±100 the full control effect; potency means the concentration at half of the fitted maximal effect.

Chain of Vitamin D3 receptor (Homo sapiens) (P11473 whole entry, looked up): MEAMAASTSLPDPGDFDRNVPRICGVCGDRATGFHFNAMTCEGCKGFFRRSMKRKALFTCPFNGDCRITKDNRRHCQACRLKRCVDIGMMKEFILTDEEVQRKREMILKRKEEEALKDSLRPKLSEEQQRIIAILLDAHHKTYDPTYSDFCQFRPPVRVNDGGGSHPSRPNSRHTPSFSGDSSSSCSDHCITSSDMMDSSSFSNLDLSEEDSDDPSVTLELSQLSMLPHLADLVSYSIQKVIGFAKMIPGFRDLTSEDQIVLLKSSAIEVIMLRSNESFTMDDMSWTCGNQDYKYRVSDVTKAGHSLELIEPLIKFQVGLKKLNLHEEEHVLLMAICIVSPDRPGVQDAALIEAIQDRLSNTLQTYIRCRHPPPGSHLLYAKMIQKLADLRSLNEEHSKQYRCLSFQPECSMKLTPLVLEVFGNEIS

Row | Structure (SMILES) | Potency | max response, negative = inhibition [%]
1 | CCN1C(=O)c2ccccc2S(=O)c2ccc(C(=O)NCc3ccc(F)cc3)cc21 (configuration not stated) | – | -17
2 | CCOC(=O)c1nnn(CC(=O)NC(=O)Nc2ccccc2F)c1C(=O)OCC | – | 1.08
3 | COc1ccc(NC(=O)CSc2nnc(-c3nnn(-c4ccc(F)cc4)c3C)o2)cc1 | – | 15.3
4 | CC(=O)N1CCN(C(=O)c2cc(-c3ccc(C)o3)nc3ccccc23)CC1 | – | -3.82
5 | O=C(CN1CCC(O)(c2ccccc2)CC1)Nc1ccc2c(c1)OCCO2 | – | 0.904
6 | CCOc1ccc(NC(=O)c2ncoc2-c2ccco2)cc1 | – | 3.68
7 | COc1ccc(C(=O)CSc2c(C(C)C)cnc3c2c(=O)n(C)c(=O)n3C)cc1 | – | -4.32
8 | COc1ccc(NC(=O)Cn2c(=O)n(CCC(C)C)c(=O)c3cccnc32)cc1Cl | – | 11.2
9 | CCC1(c2ccccc2)NC(=O)N(CC(=O)c2ccc3c(c2)OCO3)C1=O (configuration not stated) | – | 7.42
10 | CCOc1ccc(C(=O)N2CCN(CCc3ccccn3)CC2)cc1 | – | -7.3
11 | COc1ccc(CC(=O)NCCc2sc3nc(-c4ccc(OC)cc4)nn3c2C)cc1 | – | 5.32
12 | Cc1nc([N+](=O)[O-])nn1C12CC3CC(CC(Br)(C3)C1)C2 | 20 µM (active) | –
13 | CCCOC(=O)c1ccc(N2C(=O)c3ccccc3C2=O)cc1 | – | -19.4
14 | NS(=O)(=O)c1ccc(NC(=O)CSc2nnc3c(n2)[nH]c2ccccc23)cc1 | – | 5.25
15 | C=CCOc1ccc(/C=C2/C(=O)ON=C2C)cc1OCC | 79.4 µM (active) | –
16 | O=C(c1cc(-c2ccc(O)cc2)on1)N1CCOCC1 | – | 4.52
17 | O=c1[nH]c(/C=C/c2cccc(Br)c2)nc2ccccc12 | – | -10.9
18 | CC(=NNC(=O)c1ccc2nc[nH]c2c1)c1ccc(Br)cc1 | – | -21.3
19 | CCOc1ccc(-c2cc3nc(C4CCN(C(=O)OC(C)(C)C)CC4)c(C(=O)Nc4ccc(C(=O)OC)cc4)cn3n2)cc1 | – | -12.8
20 | O=C(Nc1ccc([N+](=O)[O-])cc1)OCCc1ccccn1 | – | -15.4
21 | COc1ccc(CNC(=O)C2=Cc3cccc(OC)c3OC2)cc1OC | – | -2.19
22 | N#Cc1c(N)sc2c1CCN(C(=O)OCc1ccccc1)C2 | – | -3.82

Row | Structure (SMILES) | Potency | max response, negative = inhibition [%]
23 | Cc1ccc(-n2nc(-c3ccco3)cc2C(=O)NCc2cccnc2)cc1 | 70.8 µM (active) | –
24 | CSc1nc(C)cc(SC(C(C)=O)C(=O)Nc2ccccc2)n1 (configuration not stated) | 79.4 µM (active) | –
25 | COc1cc(C(=O)NCc2ccncc2)cc(Br)c1OCc1ccccc1 | – | -8.88
26 | COc1ccc(CCNC(=O)CCCn2c(=O)c3ccccc3n(Cc3ccc(C)cc3)c2=O)cc1OC | – | -9.82
27 | Cc1ccc(C2C=C(c3ccc(Cl)cc3)Nc3nc(NC(=O)CCC(=O)O)nn32)cc1 (configuration not stated) | – | -1.64
28 | CCOc1cc(C(=S)N2CCOCC2)ccc1OS(=O)(=O)c1ccc(Br)cc1 | – | -11.5
29 | CCOc1ccc(NC(=O)c2c(NC(=O)Cc3ccccc3)sc3c2CCCCC3)cc1 | 17.8 µM (active) | –
30 | COc1ccc(-c2nc3cnc(Oc4ccccc4)nc3n(Cc3cccs3)c2=O)cc1 | – | -0.524
31 | Cc1ccc(NC(=O)Cc2ccc(NC(=O)N3CCCCc4ccccc43)cc2)cc1 | – | 6.32
32 | CCCCc1ccc(NC(=O)CN2C(=O)NC(Cc3ccccc3)C2=O)cc1 (configuration not stated) | – | 3.7
33 | Cc1ccc(O)c(NC(=O)CCS(=O)(=O)c2nc(-c3ccc4c(c3)OCO4)cc(C(F)(F)F)n2)c1 | 50.1 µM (active) | –
34 | CC(=O)Oc1ccc(N(C(C)=O)S(=O)(=O)c2ccc3ccccc3c2)cc1Br | – | 7.52
35 | Cc1ccccc1C1=N/C(=C/c2cccnc2)C(=O)O1 | 70.8 µM (active) | –
36 | NC(=O)C1(C(N)=O)OC1c1ccc(Cl)cc1Cl (configuration not stated) | 14.1 µM (active) | –
37 | CSc1nc(Nc2ccc(F)cc2)cc(-c2ccccc2)n1 | – | 5.7
38 | COCCNC(=O)CSc1nc(-c2ccccc2)[nH]c1-c1ccc(C)cc1 | – | -12.4
39 | O=C(NCC1COc2ccccc2O1)C1(c2ccccc2)CCCC1 (configuration not stated) | – | -20
40 | CCOC(=O)c1c(S(=O)(=O)N2CCCC(C(=O)NCc3ccc(F)cc3)C2)c(C)n(CC)c1C (configuration not stated) | – | 12
41 | O=S(=O)(O)c1cc2onnc2c2ccccc12 | 17.8 µM (active) | –
42 | COc1ccc(Cc2n[nH]c(=S)n2NC(=O)Nc2ccc(C)cc2)cc1 | – | -6.31
43 | COc1cc(C(=O)NCCS(=O)(=O)N2CCN(c3ccccc3)CC2)cc(OC)c1OC | – | 22.4
44 | N#CC1=C(N)Oc2[nH]c(=S)[nH]c(=O)c2C12C(=O)Nc1ccccc12 (configuration not stated) | 44.7 µM (active) | –

Row | Structure (SMILES) | Potency | max response, negative = inhibition [%]
45 | Cc1ccc(CN2C(=O)SC(Nc3ccccc3)C2=O)cc1 (configuration not stated) | – | -7.63
46 | CCOc1cccc(C(=O)Nc2nnc(S(=O)(=O)N(C)c3ccc(C)cc3)s2)c1 | – | -4.91
47 | N#Cc1c(-c2ccc(F)cc2)nc(-c2ccccc2)[nH]c1=O | – | 13.1
48 | COc1cc(C(=O)N2CCN(C(=O)COc3cccc(C)c3)CC2)cc(OC)c1OC | – | -6.68
49 | CCCCC/C=C\C[C@H](O)/C=C/C=C/C=C/[C@@H](O)CCCC(=O)O | – | 7.71
50 | CCOc1cc(C(=O)Nc2nnc3n2CCS3)cc(OCC)c1OCC | – | -8
51 | COc1ccc(-n2c(SC)nc(O)cc2=O)cc1 | – | -7.87
52 | COc1ccc(NC(=O)CCCc2nnc3n(CCC(C)C)c(=O)c4sccc4n23)c(OC)c1 | – | -1.71
53 | CC1=NN(c2ccc(Cl)c(C(=O)O)c2)C(=O)/C1=C/c1ccc(-c2ccccc2[N+](=O)[O-])o1 | 50.1 µM (active) | –
54 | CC1(C)CCc2cc(S(=O)(=O)N3CCN(c4nc(-c5cccs5)nc5ccccc45)CC3)ccc2O1 | – | -7.78
55 | CC1CN(Cc2ccco2)C(=S)N(c2ccccc2)C1=O (configuration not stated) | – | 8.1
56 | Cc1ccc(S(=O)(=O)c2nc(-c3cccs3)oc2NCc2cccnc2)cc1 | – | -8.24
57 | CCN(CCCNC(=O)c1cc2cc3cc(OC)ccc3nc2s1)c1ccccc1 | – | -7.19
58 | COc1ccc(OCCCn2c(C)nc3cc(C)c(C)cc32)cc1 | – | 10
59 | Cc1ccc(C(=O)NC(=S)NCc2cccnc2)cc1 | – | -6.42
60 | COc1cccc(-c2cc(C(=O)Nc3ccc(C)cc3)[nH]n2)c1 | – | -3.16
61 | FC(F)(F)C1CCCN(c2nsc3ccccc23)C1 (configuration not stated) | 20 µM (active) | –
62 | O=C(C1CCC(Cn2c(=O)c3sccc3n(Cc3ccccc3F)c2=O)CC1)N1CCCCC1 (configuration not stated) | – | 8.9
63 | COc1ccnc2c1c(=O)n(Cc1cccc(F)c1)c(=O)n2C | – | 0.374
64 | N#Cc1ccccc1-n1c(N)c(C(=O)N2CCCC2)sc1=S | 50.1 µM (active) | –
65 | CCc1ccccc1NC(=O)Cn1c(=O)n(CC2CCC(C(=O)NCCc3ccccc3)CC2)c(=O)c2ccccc21 (configuration not stated) | – | -18.5
66 | COc1ccc(CCNC(=O)CCCCn2c(=O)c3ccccc3n(Cc3ccccc3)c2=O)cc1OC | – | -5.56

Row | Structure (SMILES) | Potency | max response, negative = inhibition [%]
67 | Cc1ccc(-n2cnc3cc(C(=O)NCCC4=CCCCC4)ccc32)cc1Cl | – | -3.42
68 | O=c1c(O)c(Br)ccc2c(Br)c(O)c(O)c(O)c12 | 7.94 µM (active) | –
69 | c1ccc2c(C[n+]3csc4ccccc43)cccc2c1 | 44.7 µM (active) | –
70 | CC(=O)c1c(C)oc2ccc(NS(=O)(=O)c3ccc(C(=O)O)cc3)cc12 | – | 11.8
71 | O=C(NCCc1ccc(Cl)cc1)c1ccc2c(c1)N(Cc1ccc(F)cc1)C(=O)CS2 | – | -1.91
72 | O=C(Nc1ccccc1Cl)N1CCC(CN2CCCCC2)CC1 | – | 4.52
73 | CC1(C)OC2CC(=O)OC[C@@]23C1CC(=O)[C@]1(C)C3CC[C@@]2(C)C(c3ccoc3)OC(=O)C3O[C@@]321 (some centres not stated) | – | 3.74
74 | COC(=O)c1cc(NC(=O)CCc2c(C)nc3c4c(C)cc(C)nc4nn3c2C)cc(C(=O)OC)c1 | – | -12
75 | Cc1ccc(N2CCN(C(=O)c3cccs3)CC2)c(C)c1 | – | 7.64
76 | Cc1cccn2c(=O)c(/C=C(\C#N)C(N)=O)c(N3CCCCCC3)nc12 | – | -6.66
77 | CCOc1ccc(S(=O)(=O)NCCC(=O)NCC2CCCO2)cc1 (configuration not stated) | – | -3.32
78 | Oc1c(C=Nc2cccc3nsnc23)ccc2ccccc12 | 79.4 µM (active) | –
79 | CCOc1ccc(Nc2c(S(=O)(=O)c3ccccc3)cnc3ccccc23)cc1 | – | -2.09
80 | Cc1ccc(C)c(NC(=O)C2CCCN(S(=O)(=O)c3cn(C)cn3)C2)c1 (configuration not stated) | – | 2.5
81 | CNC(=O)c1csc(-c2ccccc2)n1 | – | 4.33
82 | CSc1ccccc1C(=O)NCc1ccccc1 | – | 10.4
83 | CCCCCCCC[C@@H](O)/C=C/C=C/C=C\[C@@H](O)CCCC(=O)O | – | 10.9
84 | O=c1[nH]c(CSc2ncc(-c3ccc(F)cc3)n2Cc2ccco2)nc2ccccc12 | – | 7.47
85 | CCOC(=O)c1c(NC(=O)C2(C)Cc3ccccc3C(=O)O2)sc2c1CCCC2 (configuration not stated) | 79.4 µM (active) | –
86 | COc1ccccc1Nc1nc(N)nc(N)c1S(=O)(=O)c1ccccc1 | – | 15.2
87 | COc1ccccc1NC(=O)C(=O)c1cc(C)n(-c2ccccc2F)c1C | – | 14.8
